# Reference: PubChem BioAssay AID651640 (Broad Institute, 2012)
# About 6,000 (1.7%) of roughly 350,000 compounds were called active. Another 5% or so got no clear call; they are omitted. This is one part of a sample in which actives are shown more often than they occur. No stated cut-off is given here; in the data, active means CPE inhibition above about 20% (passing the limit was not always enough); inconclusive means no clear call, values can overlap the other calls; tested in BHK-21 cells.
# Assay: protection of cells from dengue 2 killing – plate reader, single concentration, primary screen (AID 651640);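 further: 0% = median of neutral control wells and 100% = median of positive control wells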
# Conditions: DENV2-infected cells, cytopathic effect rescue, at 9.99 µM, active compounds read high
row,Structure (SMILES),CPE inhibition
1,CCC(=O)N(C)C[C@@H]1Oc2ncc(C3=CCCC3)cc2C(=O)N([C@H](C)CO)C[C@@H]1C,-6.55% (inactive)
2,COc1ccc2c3c([nH]c2c1)[C@@H](CO)N(C(=O)c1cccc(F)c1)CC31CN(C(C)=O)C1,-11.3% (inactive)
3,CN1C[C@H]2[C@@H](c3ccccc31)[C@@H](CO)N2C(=O)Nc1ccccc1,58.5% (active)
4,CN(C)CC(=O)N[C@H]1CC[C@H](CCNC(=O)C2CCCCC2)O[C@H]1CO,-1.04% (inactive)
5,COc1cccc(S(=O)(=O)N2C[C@@H](O)COC[C@H]3O[C@H](CC(=O)N4CCCCC4)CC[C@@H]32)c1,-9.51% (inactive)
6,CO[C@@H]1CN(C)C(=O)c2ccc(NC(=O)Nc3ccccc3)cc2OC[C@@H](C)N(C(=O)Nc2c(C)noc2C)C[C@@H]1C,-2.63% (inactive)
7,CN(C)C(=O)c1ccc(-c2ccc(C3[C@H]4CNC[C@@H]3N4C(=O)Nc3cc(F)ccc3F)cc2)cc1 (some centres not stated),1.83% (inactive)
8,Cc1ccc([C@H]2N[C@]3(CCCN(Cc4ccccc4)C3=O)[C@H]3C(=O)N(Cc4ccccc4)C(=O)[C@@H]23)cc1,12.7% (inactive)
9,CCOC(=O)[C@]12CCCC=C1N(Cc1ccc(Cl)cc1Cl)C(=O)[C@H](CC(=O)N1CCCCC1)C2,4.66% (inactive)
10,Cc1ccc(S(=O)(=O)N[C@H]2C=C[C@@H](CC(=O)NCCc3ccncc3)O[C@@H]2CO)cc1,-2.51% (inactive)
11,CN(Cc1cccc2ncccc12)C(=O)CC1C(=O)NCCN1Cc1ccc(F)cc1 (configuration not stated),2.99% (inactive)
12,CCN(CC)S(=O)(=O)c1ccc(Cl)c(NC(=O)c2ccncc2)c1,2.11% (inactive)
13,C[C@@H](NC(=O)C[C@@H]1C[C@@H]2c3cc(NC(=O)c4cccnc4)ccc3O[C@@H]2[C@H](CO)O1)c1ccccc1,-1.39% (inactive)
14,C[C@@H]1CN([C@@H](C)CO)C(=O)c2cc(NC(=O)C3CCCCC3)ccc2O[C@@H](C)CCCCO[C@@H]1CN(C)C(=O)Nc1ccccc1,-1.11% (inactive)
15,C[C@H](CO)N1C[C@H](C)[C@H](CN(C)Cc2ccncc2)Oc2ccc(N(C)C)cc2C1=O,24.8% (active)
16,CCCNC(=O)N1C[C@@H](O)COC[C@@H]2O[C@H](CC(=O)N3CCN(C)CC3)CC[C@H]21,0.94% (inactive)
17,CO[C@H]1CN(C)C(=O)c2ccc(NC(=O)Nc3ccc(Cl)cc3)cc2OC[C@H](C)N(C(=O)Nc2c(C)noc2C)C[C@@H]1C,1.51% (inactive)
18,O=C(C[C@@H]1C[C@@H]2c3cc(NS(=O)(=O)c4ccccc4)ccc3O[C@@H]2[C@@H](CO)O1)NC1CCCCC1,9.22% (inactive)
19,C[C@H](CO)N1C[C@H](C)[C@@H](CN(C)S(=O)(=O)c2cccs2)Oc2ccc(NC(=O)Nc3ccc(C(F)(F)F)cc3)cc2CC1=O,3.14% (inactive)
20,C[C@H](CO)N1C[C@H](C)[C@@H](CN(C)Cc2ccc(C(F)(F)F)cc2)OCCCC[C@H](C)Oc2ccc(NC(=O)C3CCCCC3)cc2C1=O,-1.83% (inactive)
21,C=CCn1c(-c2ccccc2OCC)n[nH]c1=S,-1.21% (inactive)

row,Structure (SMILES),CPE inhibition
1,C[C@H]1CCCCO[C@H](CN(C)Cc2ccccc2)[C@@H](C)CN([C@@H](C)CO)C(=O)c2cc(NC(=O)c3ccccc3)ccc2O1,48.2% (active)
2,CCC1(CC)NC(=O)N(Cc2nc3ccccc3s2)C1=O,-2.84% (inactive)
3,O=C(C[C@@H]1CC[C@H]2[C@@H](COC[C@H](O)CN2S(=O)(=O)c2ccc(F)cc2)O1)N[C@H]1CCN(Cc2ccccc2)C1,24.2% (active)
4,C[C@@H]1CCCCO[C@H](CN(C)C(=O)Nc2ccc3c(c2)OCO3)[C@H](C)CN([C@H](C)CO)C(=O)c2cc(NS(C)(=O)=O)ccc2O1,11.9% (inactive)
5,C/C=C/c1ccc([C@@H]2[C@@H](CN(C)C(C)=O)N(C(=O)C3CC3)[C@H]2CO)cc1,41.4% (active)
6,C[C@@H]1CCCCO[C@@H](CN(C)Cc2ccc3c(c2)OCO3)[C@@H](C)CN([C@@H](C)CO)C(=O)c2cc(NC(=O)Nc3ccccc3)ccc2O1,-0.739% (inactive)
7,CN(C)C(=O)c1ccc(-c2ccc([C@H]3[C@@H](CO)N4C(=O)CN(C(=O)CC5CC5)C[C@@H]34)cc2)cc1,-1.06% (inactive)
8,COc1cccc(C(=O)Nc2ccc3c(c2)C(=O)N(C)[C@H]2CC[C@H](CC(=O)N[C@@H](C)c4ccccc4)O[C@H]2CO3)c1,-3.06% (inactive)
9,COCC(=O)N(C)C[C@@H]1Oc2cc(C#Cc3cccnc3)ccc2S(=O)(=O)N([C@H](C)CO)C[C@H]1C,0.786% (inactive)
10,O=C(N[C@H](Cc1ccccc1)C(=O)N1CCCN(Cc2cccs2)CC1)[C@H]1O[C@@H](n2ccc(=O)[nH]c2=O)[C@H](O)[C@@H]1O,-10.6% (inactive)
11,C[C@@H]1CCCCO[C@@H](CN(C)C(=O)Cc2ccccc2)[C@H](C)CN([C@@H](C)CO)C(=O)c2cc(NC(=O)Nc3ccc4c(c3)OCO4)ccc2O1,-20.6% (inactive)
12,COc1ccc(-c2ccccc2[C@H]2[C@@H](CO)N(C(=O)C3CCC3)[C@H]2C#N)cc1,70.3% (active)
13,CCC(=O)N1CCCCN2[C@H](C1)[C@@H](c1ccc(/C=C/c3ccccc3)cc1)[C@@H]2CO,-4.84% (inactive)
14,CO[C@@H]1CN(C)C(=O)c2cc(NC(=O)C3CCCC3)ccc2OC[C@H](C)N(C)C[C@@H]1C,4.63% (inactive)
15,COc1cccc(C#Cc2cnc3c(c2)C(=O)N([C@H](C)CO)C[C@@H](C)[C@@H](CN(C)C(=O)C2CCC2)O3)c1,-2.93% (inactive)
16,C[C@@H](O)C#Cc1ccc([C@@H]2[C@H]3CN(C(=O)c4ccc5c(c4)OCO5)CCCCN3[C@H]2CO)cc1,2.09% (inactive)
17,C[C@H](CO)N1C[C@H](C)[C@H](CN(C)Cc2cccnc2)Oc2ncc(C3=CCCC3)cc2C1=O,-1.52% (inactive)
18,COc1ccc([C@H]2N[C@]3(CCCN(Cc4ccco4)C3=O)[C@H]3C(=O)N(C)C(=O)[C@@H]23)cc1,91.3% (active)
19,CC(=O)NCCNC(=O)c1cc(-c2cccc3ccccc23)nc2ccccc12,2.13% (inactive)
20,C[C@@H]1CN([C@@H](C)CO)C(=O)c2cc(NC(=O)Nc3ccc(C(F)(F)F)cc3)ccc2O[C@@H](C)CCCCO[C@H]1CN(C)C(=O)CCCN(C)C,-0.11% (inactive)
21,CCCC(=O)Nc1ccc2c(c1)C(=O)N(C)C[C@@H](OC)[C@H](C)CN(C(C)=O)[C@H](C)CO2,4.44% (inactive)
